Laboratory results reported in the supplement of paper PMC12067093, “Discovery and optimisation of a covalent ligand for TRIM25 and its application to targeted protein ubiquitination” (Chemical Science, 2025).
The full data set covers some 21,000 targets. This sample favours those with the largest changes.

Experiments:
compound 10 = compound: Cc1cc(ccc1-c1ccccc1)C(=O)N1CCCN(CC1)C(=O)CCl [compound 10]; assay: probe-labelled cysteine peptide fold change vs DMSO (competition) (log2 fold change); higher = less target engagement (more negative = stronger competition); settings: THP-1, incubation time: 4 h
[1] = compound: CC1Cc2ccccc2N1C(=O)C1CCCN(C1)C(=O)CCl (mixture of isomers) [TRIM25 ligand 11 (diastereomer mixture)]; assay: as above; settings: THP-1, incubation time: 4 h

UniProt Q9Y4P8, sequence (Q9Y4P8 whole entry, looked up): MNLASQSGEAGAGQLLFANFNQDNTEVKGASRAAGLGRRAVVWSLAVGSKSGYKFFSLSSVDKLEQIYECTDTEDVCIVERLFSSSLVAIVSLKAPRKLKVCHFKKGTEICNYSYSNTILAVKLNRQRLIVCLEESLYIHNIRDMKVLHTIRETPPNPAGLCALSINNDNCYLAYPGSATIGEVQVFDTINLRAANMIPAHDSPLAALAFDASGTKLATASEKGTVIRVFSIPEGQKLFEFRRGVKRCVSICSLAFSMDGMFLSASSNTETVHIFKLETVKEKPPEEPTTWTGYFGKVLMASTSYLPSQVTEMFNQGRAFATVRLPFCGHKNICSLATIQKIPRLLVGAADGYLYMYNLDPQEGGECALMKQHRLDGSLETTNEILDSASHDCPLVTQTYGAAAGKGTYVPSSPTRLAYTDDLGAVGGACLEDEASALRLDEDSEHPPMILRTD
UniProt Q92618, sequence (Q92618 whole entry, looked up): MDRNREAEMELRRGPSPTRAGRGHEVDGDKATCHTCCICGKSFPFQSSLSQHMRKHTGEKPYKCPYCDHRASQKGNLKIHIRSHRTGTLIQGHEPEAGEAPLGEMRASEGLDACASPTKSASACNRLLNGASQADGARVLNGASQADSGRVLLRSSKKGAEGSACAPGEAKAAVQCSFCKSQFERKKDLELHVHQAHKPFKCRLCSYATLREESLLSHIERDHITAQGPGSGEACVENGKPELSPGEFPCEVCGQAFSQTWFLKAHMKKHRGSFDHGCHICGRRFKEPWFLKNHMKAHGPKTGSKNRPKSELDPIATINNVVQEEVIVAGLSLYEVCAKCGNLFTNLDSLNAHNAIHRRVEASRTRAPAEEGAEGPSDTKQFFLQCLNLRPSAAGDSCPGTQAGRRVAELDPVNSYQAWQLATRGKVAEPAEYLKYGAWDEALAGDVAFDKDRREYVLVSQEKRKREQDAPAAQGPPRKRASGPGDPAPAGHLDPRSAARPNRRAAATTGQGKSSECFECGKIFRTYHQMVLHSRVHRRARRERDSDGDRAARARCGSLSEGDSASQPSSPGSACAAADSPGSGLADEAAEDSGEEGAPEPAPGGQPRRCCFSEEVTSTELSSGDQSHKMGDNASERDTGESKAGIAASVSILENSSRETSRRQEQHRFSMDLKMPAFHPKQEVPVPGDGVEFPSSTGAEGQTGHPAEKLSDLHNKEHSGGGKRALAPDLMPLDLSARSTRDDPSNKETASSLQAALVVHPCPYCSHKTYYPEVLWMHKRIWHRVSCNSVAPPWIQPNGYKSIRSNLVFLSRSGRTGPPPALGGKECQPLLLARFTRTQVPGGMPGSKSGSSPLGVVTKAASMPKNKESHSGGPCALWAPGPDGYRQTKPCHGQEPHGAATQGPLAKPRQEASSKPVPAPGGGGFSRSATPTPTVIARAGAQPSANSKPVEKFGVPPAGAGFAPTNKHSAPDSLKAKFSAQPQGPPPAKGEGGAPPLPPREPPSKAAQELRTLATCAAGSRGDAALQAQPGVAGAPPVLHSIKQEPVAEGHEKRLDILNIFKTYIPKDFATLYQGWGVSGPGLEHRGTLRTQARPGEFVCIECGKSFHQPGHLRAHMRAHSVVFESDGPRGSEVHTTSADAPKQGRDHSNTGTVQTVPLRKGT
UniProt Q5D1E8, sequence (Q5D1E8 whole entry): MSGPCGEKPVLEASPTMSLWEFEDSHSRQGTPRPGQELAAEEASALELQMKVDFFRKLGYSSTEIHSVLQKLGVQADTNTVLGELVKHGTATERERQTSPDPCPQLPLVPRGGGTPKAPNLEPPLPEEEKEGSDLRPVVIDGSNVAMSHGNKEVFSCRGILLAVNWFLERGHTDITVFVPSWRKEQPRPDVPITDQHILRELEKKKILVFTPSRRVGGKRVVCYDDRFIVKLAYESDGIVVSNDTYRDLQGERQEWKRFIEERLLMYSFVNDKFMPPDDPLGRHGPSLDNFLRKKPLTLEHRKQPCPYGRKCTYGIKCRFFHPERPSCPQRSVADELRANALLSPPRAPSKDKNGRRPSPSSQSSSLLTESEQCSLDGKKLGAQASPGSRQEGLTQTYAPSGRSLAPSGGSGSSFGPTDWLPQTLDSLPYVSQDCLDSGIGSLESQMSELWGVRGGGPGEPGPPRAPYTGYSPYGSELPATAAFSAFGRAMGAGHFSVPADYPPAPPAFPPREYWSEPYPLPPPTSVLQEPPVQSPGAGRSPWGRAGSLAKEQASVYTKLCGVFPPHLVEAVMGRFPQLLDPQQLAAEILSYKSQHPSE
UniProt Q9H8G1, sequence (Q9H8G1 whole entry): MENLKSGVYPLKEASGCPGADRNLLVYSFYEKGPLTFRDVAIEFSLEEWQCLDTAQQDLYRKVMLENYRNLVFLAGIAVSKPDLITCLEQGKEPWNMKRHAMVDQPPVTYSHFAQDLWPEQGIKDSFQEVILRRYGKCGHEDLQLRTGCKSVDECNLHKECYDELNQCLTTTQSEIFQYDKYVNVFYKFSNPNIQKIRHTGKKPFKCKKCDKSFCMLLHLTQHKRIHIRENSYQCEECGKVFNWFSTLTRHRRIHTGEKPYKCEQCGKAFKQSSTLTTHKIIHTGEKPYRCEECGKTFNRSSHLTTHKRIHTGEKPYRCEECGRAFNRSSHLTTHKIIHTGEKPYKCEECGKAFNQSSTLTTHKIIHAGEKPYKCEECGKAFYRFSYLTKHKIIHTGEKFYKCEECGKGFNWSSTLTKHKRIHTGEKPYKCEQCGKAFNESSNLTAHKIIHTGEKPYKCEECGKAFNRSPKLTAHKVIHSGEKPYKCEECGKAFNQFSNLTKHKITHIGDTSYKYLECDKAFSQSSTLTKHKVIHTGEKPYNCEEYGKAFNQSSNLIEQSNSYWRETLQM
UniProt Q7Z7L7, sequence (Q7Z7L7 whole entry): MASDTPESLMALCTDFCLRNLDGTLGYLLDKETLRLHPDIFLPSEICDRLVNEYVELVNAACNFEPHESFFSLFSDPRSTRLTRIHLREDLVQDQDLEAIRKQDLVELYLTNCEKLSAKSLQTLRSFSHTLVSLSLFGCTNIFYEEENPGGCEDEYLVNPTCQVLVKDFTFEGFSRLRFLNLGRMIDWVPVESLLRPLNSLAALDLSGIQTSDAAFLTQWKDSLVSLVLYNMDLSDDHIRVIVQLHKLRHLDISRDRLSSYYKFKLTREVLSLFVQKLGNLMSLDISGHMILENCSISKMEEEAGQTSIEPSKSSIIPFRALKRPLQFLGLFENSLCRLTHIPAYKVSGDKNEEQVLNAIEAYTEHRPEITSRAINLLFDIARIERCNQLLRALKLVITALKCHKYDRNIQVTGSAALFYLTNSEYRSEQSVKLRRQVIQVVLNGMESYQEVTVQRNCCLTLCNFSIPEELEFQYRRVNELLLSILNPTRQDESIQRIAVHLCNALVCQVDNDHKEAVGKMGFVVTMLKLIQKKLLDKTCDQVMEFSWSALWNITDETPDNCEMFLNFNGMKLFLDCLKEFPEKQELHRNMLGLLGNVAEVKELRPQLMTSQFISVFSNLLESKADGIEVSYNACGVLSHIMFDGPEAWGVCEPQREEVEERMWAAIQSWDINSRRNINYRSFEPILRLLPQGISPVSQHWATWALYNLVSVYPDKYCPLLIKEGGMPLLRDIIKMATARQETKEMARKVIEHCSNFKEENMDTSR
UniProt Q96K80, sequence (Q96K80 whole entry, looked up): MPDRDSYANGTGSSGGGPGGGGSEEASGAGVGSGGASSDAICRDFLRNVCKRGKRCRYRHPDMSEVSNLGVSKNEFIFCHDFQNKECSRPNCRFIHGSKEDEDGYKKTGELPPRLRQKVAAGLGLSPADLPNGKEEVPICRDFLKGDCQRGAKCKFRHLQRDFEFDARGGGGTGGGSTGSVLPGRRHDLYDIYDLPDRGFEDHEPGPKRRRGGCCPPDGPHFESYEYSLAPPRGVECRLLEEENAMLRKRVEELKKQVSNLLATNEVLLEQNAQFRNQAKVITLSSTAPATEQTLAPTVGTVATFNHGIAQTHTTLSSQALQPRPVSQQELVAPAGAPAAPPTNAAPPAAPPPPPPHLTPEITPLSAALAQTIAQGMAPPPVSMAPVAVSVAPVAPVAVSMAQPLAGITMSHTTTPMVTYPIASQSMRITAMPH
UniProt P25490, sequence (P25490 whole entry, looked up): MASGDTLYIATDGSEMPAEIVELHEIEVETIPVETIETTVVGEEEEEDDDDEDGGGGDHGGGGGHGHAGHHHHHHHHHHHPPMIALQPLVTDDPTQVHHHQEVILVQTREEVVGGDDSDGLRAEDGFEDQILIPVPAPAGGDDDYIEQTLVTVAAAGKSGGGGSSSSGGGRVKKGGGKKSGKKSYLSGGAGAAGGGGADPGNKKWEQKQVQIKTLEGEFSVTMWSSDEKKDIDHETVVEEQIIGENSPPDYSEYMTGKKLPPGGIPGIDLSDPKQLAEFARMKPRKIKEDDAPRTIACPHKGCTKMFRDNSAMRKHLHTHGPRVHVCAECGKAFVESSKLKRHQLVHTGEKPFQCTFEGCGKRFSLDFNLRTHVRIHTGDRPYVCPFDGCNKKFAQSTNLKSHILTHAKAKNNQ
UniProt O95365, sequence (O95365 whole entry, looked up): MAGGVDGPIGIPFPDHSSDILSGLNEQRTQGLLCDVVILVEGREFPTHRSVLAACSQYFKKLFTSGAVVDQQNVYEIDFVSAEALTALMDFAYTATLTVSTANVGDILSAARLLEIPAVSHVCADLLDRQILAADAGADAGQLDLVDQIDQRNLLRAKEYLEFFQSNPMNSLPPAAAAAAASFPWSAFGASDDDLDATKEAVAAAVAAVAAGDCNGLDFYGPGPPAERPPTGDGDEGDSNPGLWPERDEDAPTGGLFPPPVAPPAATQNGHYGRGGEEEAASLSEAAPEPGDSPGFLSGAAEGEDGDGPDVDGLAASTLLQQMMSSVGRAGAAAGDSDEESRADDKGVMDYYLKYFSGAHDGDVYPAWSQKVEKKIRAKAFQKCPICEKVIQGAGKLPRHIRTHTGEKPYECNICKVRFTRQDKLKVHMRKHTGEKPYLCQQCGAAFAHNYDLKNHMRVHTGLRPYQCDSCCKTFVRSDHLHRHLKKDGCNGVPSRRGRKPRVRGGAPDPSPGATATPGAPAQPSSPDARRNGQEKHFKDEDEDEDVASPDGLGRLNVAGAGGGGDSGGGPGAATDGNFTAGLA

Target	probe-labelled cysteine peptide fold change (compound 10; 10 µM)	probe-labelled cysteine peptide fold change (compound 10; 50 µM)	probe-labelled cysteine peptide fold change ([1]; 10 µM)	probe-labelled cysteine peptide fold change ([1]; 50 µM)
ZNF512B_Q96KM6_6_TDPFCVGGR (UniProt Q96KM6)	-0.0569	0.0733	–	–
ACTL6A_O96019_152_LTELMFEHYNIPAFFLCK (UniProt O96019)	–	–	-0.0461	0.0154
WDR77_Q9BQA1_186_DSVFLSCSEDNR (UniProt Q9BQA1)	0.136	0.227	–	–
ZNF76_P36508_292_THTGERPYTCPEPHCGR (UniProt P36508)	0.0197	-0.0549	–	–
ZRANB2_O95218_20_CGNVNFAR (UniProt O95218)	-0.0495	-0.314	–	–
ZNF516_Q92618_165_KGAEGSACAPGEAK (UniProt Q92618)	0.0165	-0.317	–	–
ACTN4_O43707_879_RELPPDQAEYCIAR (UniProt O43707)	–	–	0.0491	0.0892
ZYX_Q15942_467_AYHPHCFTCVVCAR (UniProt Q15942)	0.229	0.194	–	–
AAAS_Q9NRG9_335_CQTGCWSPDGSR (UniProt Q9NRG9)	–	–	0.605	-0.129
YWHAZ_P63104_94_DICNDVLSLLEK (UniProt P63104)	0.233	0.309	–	–
XIAP_P98170_213_NWEPCDR (UniProt P98170)	-0.0911	-0.654	–	–
AARS_P49588_184+187_DNFWEMGDTGPCGPCSEIHYDR (UniProt P49588)	–	–	0.105	-0.0756
ADAM15_Q13444_409_ALLDGMGSCLFER (UniProt Q13444)	–	–	-0.145	0.146
A6NIZ1_A6NIZ1_118_VKDTDDVPMILVGNKCDLEDER<|>RAP1B_P61224_118_VKDTDDVPMILVGNKCDLEDER (UniProt P61224+A6NIZ1)	–	–	-0.583	-0.426
ZNF217_O75362_641_SAVETQANNLICR (UniProt O75362)	-0.181	-0.0706	–	–
ZNF330_Q9Y3S2_120+122_CLSTHACACPLTDAECVECER (UniProt Q9Y3S2)	0.16	-0.138	–	–
YTHDC2_Q9H6S0_788_LLAPVNCPIADFLMK (UniProt Q9H6S0)	-0.0326	-0.072	–	–
ACADVL_P49748_237_TSAVPSPCGK (UniProt P49748)	–	–	-0.126	-0.057
ADK_P55263_160_SLIANLAAANCYKK (UniProt P55263)	–	–	-0.669	-0.408
AGGF1_Q8N302_494_CDPYVLEHGDEVK (UniProt Q8N302)	–	–	0.0808	0.0697
ADD2_P35612_224_CIIHLHTPATAAVSAMK (UniProt P35612)	–	–	-0.0204	-0.168

Target	probe-labelled cysteine peptide fold change (compound 10; 10 µM)	probe-labelled cysteine peptide fold change (compound 10; 50 µM)	probe-labelled cysteine peptide fold change ([1]; 10 µM)	probe-labelled cysteine peptide fold change ([1]; 50 µM)
WRN_Q14191_1367_HGPDSGLQPSCDVNK (UniProt Q14191)	-0.126	-0.11	–	–
ZNF598_Q86UK7_867_VCPTCQQVLAHGDASSHQALHAAR (UniProt Q86UK7)	0.228	0.187	–	–
WDFY4_Q6ZS81_2352_EAEGEPDEVGVDCTQLTFFPALHESLHSEDFLELCR (UniProt Q6ZS81)	-0.125	-0.598	–	–
ACADS_P16219_109_GCASTGVIMSVNNSLYLGPILK (UniProt P16219)	–	–	0.201	0.216
WIPI2_Q9Y4P8_430_LAYTDDLGAVGGACLEDEASALRLDEDSEHPPMILR (UniProt Q9Y4P8)	-0.352	-0.0492	–	–
ZNHIT6_Q9NWK9_171_FVGQCIK (UniProt Q9NWK9)	-0.528	-0.0997	–	–
WDR44_Q5JSH3_701_LITAANFCQNGK (UniProt Q5JSH3)	-0.0485	0.165	–	–
ZCCHC3_Q9NUD5_385_GHAFAQCPK (UniProt Q9NUD5)	0.0381	-0.0115	–	–
WDR55_Q9H6Y2_5_TCEERPAEDGSDEEDPDSMEAPTR (UniProt Q9H6Y2)	-0.668	-1.19	–	–
ZNHIT3_Q15649_30_VPYCSVVCFR (UniProt Q15649)	-0.0726	-1.11	–	–
YY1AP1_Q9H869_689_AHMNVDIACAVADGENAFQGLEPK (UniProt Q9H869)	-0.0161	0.141	–	–
WNK1_Q9H4A3_1135_VVECQLETHNRK (UniProt Q9H4A3)	0.208	0.14	–	–
WDR81_Q562E7_215_GSPACPSLLR (UniProt Q562E7)	-0.185	-0.529	–	–
WDR5_P61964_205_IWDTASGQCLK (UniProt P61964)	0.16	0.0228	–	–
ZC3HAV1_Q7Z2W4_513_VDDHDSEEICLDHLCK (UniProt Q7Z2W4)	0.0207	-0.396	–	–
WDHD1_O75717_285_GYAICGLAWHPTCGR (UniProt O75717)	-0.0417	-0.0589	–	–
XRN2_Q9H0D6_715_HHPLHDFILELYQTGSTEPVEVPPELCHGIQGK (UniProt Q9H0D6)	-0.0366	0.0175	–	–
ZMYM2_Q9UBW7_608_LYNFCNSSCVAK (UniProt Q9UBW7)	-0.186	-1.35	–	–
ZMYM2_Q9UBW7_612_LYNFCNSSCVAK (UniProt Q9UBW7)	-0.192	-1.33	–	–
XPO1_O14980_528_DLLGLCEQKR (UniProt O14980)	-0.248	-1.11	–	–
WDR82_Q6UXN9_195_TCEWTGLK (UniProt Q6UXN9)	-0.0459	0.418	–	–

Target	probe-labelled cysteine peptide fold change (compound 10; 10 µM)	probe-labelled cysteine peptide fold change (compound 10; 50 µM)	probe-labelled cysteine peptide fold change ([1]; 10 µM)	probe-labelled cysteine peptide fold change ([1]; 50 µM)
ZNF687_Q8N1G0_91_NTVCPEQSEALAGGSAGDGAQAAGVTK (UniProt Q8N1G0)	-0.392	-0.0527	–	–
ZDHHC21_Q8IVQ6_112_CGHCVR (UniProt Q8IVQ6)	0.0718	-0.0337	–	–
ZW10_O43264_650_LGIVWQDVLPVNIYCK (UniProt O43264)	0.139	0.206	–	–
ZMYND11_Q15326_126_CLSDEFR (UniProt Q15326)	-0.00978	0.0128	–	–
YWHAG_P61981_194_LGLALNYSVFYYEIQNAPEQACHLAK (UniProt P61981)	0.0292	0.41	–	–
ZER1_Q7Z7L7_337_RPLQFLGLFENSLCR (UniProt Q7Z7L7)	-0.124	-0.0583	–	–
ZC3H11A_O75152_588_SVLTPLRGDVASCNTQVAEK (UniProt O75152)	-0.0147	0.00571	–	–
XPO6_Q96QU8_324_NCVPMEFEEYLLR (UniProt Q96QU8)	-0.0141	0.145	–	–
WDR41_Q9HAD4_291_SNDISIHHFTCDEENVFAAVGR (UniProt Q9HAD4)	0.135	0.418	–	–
ZNF189_O75820_262_CSDCGK<|>ZSCAN22_P52741_466_CSDCGK<|>ZNF16_Q09FC8_435_CSDCGK<|>ZNF81_Q2M218_640_CSDCGK<|>ZNF134_Q5JVG2_290_CSDCGK<|>ZNF415_Q8N8J6_574_CSDCGK (UniProt Q8N8J6+Q5JVG2+Q2M218+Q09FC8+P52741+O75820)	0.0389	0.142	–	–
ZFAND2B_Q8WV99_134_HRHPLDHDCSGEGHPTSR (UniProt Q8WV99)	-0.148	0.178	–	–
ZBTB7A_O95365_490_DGCNGVPSR (UniProt O95365)	0.000157	-0.0775	–	–
ZFYVE19_Q96K21_435_CAGCDGDLFCAR (UniProt Q96K21)	0.0027	-0.124	–	–
WDFY4_Q6ZS81_88_AWEHSVGIICFPSLQR (UniProt Q6ZS81)	-0.23	0.423	–	–
ZNF451_Q9Y4E5_150_TGTINCGTK (UniProt Q9Y4E5)	-0.175	-1.18	–	–
ZC3H12A_Q5D1E8_374_RPSPSSQSSSLLTESEQCSLDGK (UniProt Q5D1E8)	-0.349	-0.484	–	–
ZNF451_Q9Y4E5_476_TWFCECNQR (UniProt Q9Y4E5)	0.0139	0.0709	–	–
WDR47_O94967_672_GSIYCVAWSPCGQLLATGSNDK (UniProt O94967)	-0.439	-1.25	–	–
ZNF691_Q5VV52_260_THTGERPYECTECGR (UniProt Q5VV52)	0.396	1.19	–	–
YAE1_Q9NRH1_143_SITPPSHVVDLLDSIEDMDLCHVVPAEK (UniProt Q9NRH1)	-0.335	0.0421	–	–
ZNF512_Q96ME7_540_NNEELVVSASCK (UniProt Q96ME7)	0.0455	0.0373	–	–

Target	probe-labelled cysteine peptide fold change (compound 10; 10 µM)	probe-labelled cysteine peptide fold change (compound 10; 50 µM)	probe-labelled cysteine peptide fold change ([1]; 10 µM)	probe-labelled cysteine peptide fold change ([1]; 50 µM)
ZFAND2A_Q8N6M9_84_GQIPDVVVGDHIDRDCDSHPGK (UniProt Q8N6M9)	1.7	3.88	–	–
ZNF430_Q9H8G1_138_CGHEDLQLR (UniProt Q9H8G1)	-0.195	-0.412	–	–
WDR6_Q9NNW5_830_LACHVMHLSSHR (UniProt Q9NNW5)	0.144	0.0864	–	–
ZNF787_Q6DD87_350_IHAVGAPSVCSSCGQSYYR (UniProt Q6DD87)	-0.238	-0.311	–	–
WASHC5_Q12768_385_WLMLHTADSACDPNNKR (UniProt Q12768)	-2.11	-2.63	–	–
ZNF280C_Q8ND82_388_ICELSFETEHILLQHMK (UniProt Q8ND82)	0.00547	0.0405	–	–
ZNF592_Q92610_592_IHVPASGYCCLECGDAFALEK (UniProt Q92610)	-0.0351	-0.192	–	–
WDR43_Q15061_291_LAVVCR (UniProt Q15061)	0.0146	0.0317	–	–
XPO4_Q9C0E2_723_ANLVIQCENWWNLAK (UniProt Q9C0E2)	0.102	-0.0501	–	–
WDR77_Q9BQA1_172_AHAAQVTCVAASPHK (UniProt Q9BQA1)	0.0618	0.254	–	–
ZW10_O43264_588_RLGTECFLAQMR (UniProt O43264)	0.00573	-0.0952	–	–
ZZEF1_O43149_728_DTEESVCGATLLLR (UniProt O43149)	-0.0306	-0.17	–	–
ZC3H10_Q96K80_140_EEVPICR (UniProt Q96K80)	-0.106	0.152	–	–
ZNF691_Q5VV52_176_CQESFR (UniProt Q5VV52)	-0.0275	-0.0396	–	–
ZBTB14_O43829_391_PFVCGSCTK (UniProt O43829)	0.104	-0.263	–	–
YARS2_Q9Y2Z4_413_EAPFSEFFLDPGTSVLDTCRK (UniProt Q9Y2Z4)	-0.161	-0.368	–	–
WDR48_Q8TAF3_366_GGASIIQCHILNDKR (UniProt Q8TAF3)	0.239	-0.0402	–	–
YY1_P25490_390_IHTGDRPYVCPFDGCNK (UniProt P25490)	0.136	0.715	–	–
